Experimental findings from PubChem BioAssay (NCATS) are described below.

Each structure is given as a SMILES string. Inconclusive results are not listed. The source made the active and inactive calls. Calls follow the shape of the dose curve; as a rule, active = well fitted inhibition curve with a large enough effect; inconclusive = small, poorly fitted or top-dose-only effect; inactive = flat fitted curve, though single readings scatter.

The test system of this assay is CRL-7250. In words: qHTS assay to identify novel small-molecules to repurpose for Merkel cell carcinoma treatment (AID 1296009). Also: nearly all actives have a fitted effect of over 60% in size. Conditions: MCC and control cell lines, CellTiter-Glo viability, 72 h; series mostly up to 92 µM; activity change, negative = cytotoxicity: at the top concentration. An outline of the steps: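 72 hr, 37 degree celsius; NPC 8-pt / MIPE 11-pt dose response; compound pinned in DMSO; CellTiter-Glo, 10 min RT, luminescence; normalized to no-cell and DMSO controls.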
Background: Quantitative high-throughput screening tests each substance at several concentrations.
Turning to `Cn1nc(C(C)(C)C)cc1C(=O)NC(Cc1cccc(Cl)c1)C(=O)NCC#N` (stereo not given), the call was inactive.

Consider `C=C(C)[C@@H]1CC[C@]2(C(=O)O)CC[C@]3(C)C(CCC4[C@]5(C)C(CC[C@]43C)C(C)(C)[C@@H](O)[C@@H]5C(=O)O)C12` (stereo not given in full), for which the “outcome” value was “inactive [at 17.4 µM]”.

`C[C@@H](c1ccccc1)N(C(N)=NC#N)c1cccc2ncccc12`: the molecule was classed as inactive.

As for `COc1ccc(/C=C/C(=O)O[C@@H]2[C@@H](OC(C)=O)[C@@H](OC(C)=O)[C@H](O[C@H]3[C@@H]4C=CO[C@@H](O[C@@H]5O[C@H](CO)[C@@H](O)[C@H](O)[C@H]5O)[C@@H]4[C@@]4(CO)O[C@@H]34)O[C@H]2C)cc1`, the “outcome” value was “inactive [at 17.4 µM]”.

Consider `CC1CCCCCCCc2cc(O)cc(O)c2C(=O)O1` (stereo not given), for which the molecule was called inactive.

For the molecule `OC[C@H]1O[C@@H](Oc2ccc(O)c3cccc(O)c23)[C@H](O)[C@@H](O)[C@@H]1O`, the result was inactive.

With `CC(=O)O[C@H]1C[C@@H](O)C(C)(C)C2C[C@@H](OC(C)=O)[C@@]3(C)C4=CCC(C(CO)CC(O)C5OC5(C)C)[C@]4(C)CCC3[C@]21C` (stereo not given in full), the “outcome” value was “inactive [at 17.4 µM]”.

As for `CC(C)=CCC[C@](C)(O[C@@H]1O[C@H](CO[C@@H]2OC[C@H](O)[C@H](O)[C@H]2O)[C@@H](O)[C@H](O)[C@H]1O)[C@H]1CC[C@]2(C)[C@@H]1[C@H](O)C[C@@H]1[C@@]3(C)CC[C@H](O[C@@H]4O[C@H](CO)[C@@H](O)[C@H](O)[C@H]4O[C@@H]4O[C@H](CO)[C@@H](O)[C@H](O)[C@H]4O)C(C)(C)[C@@H]3CC[C@]12C`, the “outcome” value was “inactive [at 17.4 µM]”.

As to `CC1(C)C2CC[C@]3(C)C(C(=O)C=C4[C@H]5C[C@@](C)(C(=O)O)CC[C@]5(C)CC[C@]43C)[C@@]2(C)CC[C@@H]1O` (stereo not given in full), the “outcome” value was “inactive [at 17.4 µM]”.

`COC(=O)/C=C/C=C/C(=O)OC1C=C2COC(=O)C2(O)C2(C)CCCC(C)(C)C12` (stereo not given): the “outcome” value is “inactive [at 17.4 µM]”.

As to `CC(=O)c1ccc(O[C@@H]2OC[C@@H](O)[C@H](O)[C@H]2O[C@]2(CO)O[C@H](CO)[C@@H](O)[C@@H]2O)c(O)c1`, the “outcome” value is “inactive [at 17.4 µM]”.

In the case of `O=C1CC(c2ccc([N+](=O)[O-])cc2)=NN1c1ccccc1`, the molecule was classed as inactive.

On to `Fc1ccc(-c2nc(C3CCNCC3)sc2-c2ccnc(NC3CC3)n2)cc1`, for which the molecule was classed as inactive.

For the molecule `CC1OC(O[C@H]2[C@@H](O)C[C@@]3(C)C([C@H](O)C[C@]4(C)C3CC=C3C5CC(C)(C)CC[C@]5(C(=O)OC5OC(CO)C(O)C(O)C5OC5OCC(OC6OCC(OC7OCC(O)C(O)C7O)C(O)C6O)C(OC6OCC(O)(CO)C6O)C5O)CC[C@]34C)[C@]2(C)CO)C(O)C(O)C1O` (stereo not given in full), the outcome is “inactive [at 9.27 µM]”.

For `CC1=C(CO)CC(C(C)C2CCC3C4CC=C5CC(OC6OC(COC7OC(CO)C(O)C(O)C7O)C(O)C(O)C6O)CC(O)C5(C)C4CCC23C)OC1=O` (stereo not given), the “outcome” value is “inactive [at 17.4 µM]”.

As to `CC(C)CC(=O)OC[C@@]1(O)C[C@@]23CC[C@H]4[C@@](C)(CCC[C@@]4(C)C(=O)O)[C@@H]2CC[C@@H]1C3`, the “outcome” value is “inactive [at 17.4 µM]”.

On to `C[C@@H]1CC[C@]2(C(=O)O[C@@H]3O[C@H](CO[C@@H]4O[C@H](CO)[C@@H](O)[C@H](O)[C@H]4O)[C@@H](O)[C@H](O)[C@H]3O)CC[C@]3(C)C(=CCC4[C@@]5(C)CC[C@H](O)[C@](C)(C(=O)O)C5CC[C@]43C)[C@@H]2[C@]1(C)O` (stereo not given in full), for which the outcome is “inactive [at 9.27 µM]”.

As for `CC(C)(C)OC(=O)c1ncn2c1C(C)(C)Nc1ccccc1-2`, the outcome was inactive.

Consider `CC(=O)O[C@H]1C[C@@]2(C)[C@@H](C[C@@H](O)[C@H]3[C@@]4(C)CC[C@@H](O)[C@@H](C)[C@@H]4CC[C@@]32C)/C1=C(\CCC=C(C)C)C(=O)O`, for which the call was inactive.

In the case of `CC(=O)OCC1=C[C@H](O)[C@@H]2C(C(=O)O)=CO[C@@H](O[C@@H]3O[C@H](CO)[C@@H](O)[C@H](O)[C@H]3O)[C@H]12`, the “outcome” value was “inactive [at 17.4 µM]”.

`CC1CC=C2C1CC1(O)C(=O)CC2(C)C1(C)CO` (stereo not given): the outcome was inactive.

As for `COC(=O)C[C@H]1C(C)(C)[C@H](OC(=O)C(C)C)[C@@]2(O)C(=O)[C@]1(C)C1CC[C@]3(C)C(CC(=O)O[C@H]3c3ccoc3)[C@]13O[C@@H]32` (stereo not given in full), the “outcome” value was “inactive [at 17.4 µM]”.

For the molecule `COC1C=C(C)C(O)(CO)C2(C)CCCC(C)(C)C12` (stereo not given), the molecule was classed as inactive.

Consider `O=C1NC(Cc2c[nH]c3ccccc23)C(=O)NC1Cc1cnc[nH]1` (stereo not given), for which the result was inactive.

Turning to `COc1cc(/C=C/C(=O)O[C@H]2[C@H](O)[C@@H](CO)O[C@@]2(CO)O[C@H]2O[C@H](CO)[C@@H](O)[C@H](O)[C@H]2O)cc(OC)c1O`, the “outcome” value is “inactive [at 17.4 µM]”.
